FMDV inh = antivirals against foot and mouth disease virus. FMDV antiviral cell-based qHTS. Potency, µM (highest dose often 57.9 µM), without a hit: top-dose activity change, negative = inhibition, actives largely listed as inhibitors. 410,000 compounds, 1.2% hits; calls by dose curve; tested in HEK293T cells; also: read-out not given here; nearly all actives have a fitted effect of over 45% in size
LASV entry inh = blocks Lassa virus binding to or entry into cells; Lassa virus pseudotype entry inhibition, cell reporter; Potency, µM (doses to about 37.9 µM), inactives show top-dose activity change, negative = inhibition, most hits filed as inhibitors; 300,000 compounds, 1.2% hits; calls by dose curve; tested in HEK293 cells; also: nearly all actives have a fitted effect of over 50% in size
Sm TGR block = S. mansoni TGR enzyme inhibition; purified TGR, DTNB reduction, TNB absorbance 405 nm; Potency, µM (doses to about 114 µM), without a hit: at the top dose activity change, negative = inhibition, most hits filed as inhibitors; 360,000 compounds, 3% hits; AID 485364; also: nearly all actives have a fitted effect of over 60% in size
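TGR 20 nM + NADPH 100 uM (dispensed conc.), cpd preinc 15 min RT; start with NADPH (500 uM addition) then DTNB (15 mM addition). Kinetic TNB absorbance, 405 nm filter. Four-parameter Hill fit across titration.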
RE007 growth inh = less growth of the S. pombe RE007 Vpr strain. S. pombe RE007 Vpr strain, BacTiter-Glo ATP luminescence, 24 h. AID 651644. 360,000 compounds, 0.21% hits. Potency, µM (top dose mostly 92.2 µM), for inactives: at the highest dose activity change, negative = less growth, actives largely listed as inhibitors; active = well fitted falling curve with a large enough effect; inconclusive = small, poorly fitted or top-dose-only effect; inactive = no such curve, though single readings can be large or run the other way; also: nearly all actives have a fitted effect of over 50% in size
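Fission yeast RE007 carrying one integrated HIV-1 vpr copy, seeded at OD 0.01 in PMG+AL medium with 23 nL pinned compound. Grown 24 h at 30 degrees; viability read by BacTiter-Glo luminescence after 5 min.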
HCV inh = inhibitors of hepatitis C virus infection | Potency, µM (top dose mostly 41.8 µM), for the others: at the top dose activity change, negative = inhibition, actives largely listed as inhibitors | Huh7.5.1 HCVcc-Cre infection, luciferase reporter, 44 h | 340,000 compounds, 3.4% hits
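Infectious HCV cell culture screen: compound-treated cells (1,000/well, pre-plated 4 h) are infected with HCVcc-Cre at roughly 0.5 moi and grown 44 h. Infection is quantified by luciferase signal after 15 min substrate incubation at room temperature.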
Marburg entry inh = inhibitors of Marburg virus binding or cell entry; Marburg virus pseudotyped entry inhibition, cell reporter; Potency, µM (series often up to 37.8 µM), for the others: at the highest dose activity change, negative = inhibition, usual class: inhibitors; 300,000 compounds, 1.8% hits; AID 540276; calls by dose curve; tested in HEK293 cells
An asterisk follows results filed as active; ? = inconclusive; nt = no result shown; [ ] = remark or other dose. Most compounds without a hit are left out; they make up all but 7.2% or so of the library. Unless noted, calls follow the shape of the dose curve; as a rule, active = well fitted curve in the direction sought with a large enough effect; inconclusive = small, poorly fitted or top-dose-only effect, or another doubt; inactive = no such curve, though single readings can be large; an effect the other way counts as inactive or inconclusive. % is scaled to controls: 0 for no effect and ±100 for the full control effect; potency is read from the fitted curve at half-maximal effect.

SMILES | FMDV inh | LASV entry inh | Sm TGR block | RE007 growth inh | HCV inh | Marburg entry inh
O=C(O[C@@H]1Cc2c(O)cc(O)cc2OC1c1ccc(O)c(O)c1)c1cc(O)c(O)c(O)c1 (some centres not stated) | 5% | nt | nt | nt | nt | nt
COc1ccc(C(=O)CCN2CCN(c3ccccc3F)CC2)cc1 | -7% | nt | 0.79µM* | 11µM* | 4% | nt
CN(c1ccc(F)cc1)S(=O)(=O)N1CCCC(C(=O)NCc2cccc(Br)c2)C1 (configuration not stated) | -20% | ? | 4% | nt | nt | nt
CC(=O)c1c(C)[nH]c(C(=O)CSc2nnc(-c3ccco3)o2)c1C | ? | ? | -11% | 3% | ? | 11µM*
COc1cc2sc(-c3ccccc3OC)c(-c3ccc(O)cc3)c2cc1OC | -18% | nt | nt | 6% | 11µM* | nt
COc1cc(OC)cc(-c2c(C#Cc3ccsc3)c3cc(-c4cccc5[nH]cc(C=O)c45)ccc3n2C)c1 | -2% | nt | nt | -6% | 10µM* | nt
Cc1cc(NC(=O)c2ccc(C)s2)n(-c2nc3ccccc3[nH]2)n1 | 13% | 9% | 1% | -4% | ? | 10%
CCn1cc(C(=O)NCc2ccccc2)c(=O)c2cc(F)c(N3CCN(C(=O)c4ccco4)CC3)cc21 | 20µM* | ? | 3% | -3% | 11µM* | ?
CC(C)(C)c1cc(Cl)ccc1OCCOCCN1CCCC1 | 0% | ? | -10% | 1% | ? | 8.9µM*
CCCCCCCC#Cc1ccccc1C=NS(=O)c1ccc(C)cc1 (configuration not stated) | nt | nt | nt | nt | nt | 4%[14.2 µM]
COc1ccc(-n2ncc(C(=O)NCCCN3CCCCC3)c2C2CCN(C(=O)OC(C)(C)C)CC2)cc1 | -1% | -17%[46.1 µM] | 4% | nt | nt | nt
O=c1[nH]c2cc3c(cc2cc1CN(Cc1nnnn1CC1CCCO1)C1CCCCC1)OCO3 (configuration not stated) | 5% | 2% | ? | 8% | -4% | 15%
CN1CCN(S(=O)(=O)c2ccc(NC(=O)c3cccs3)cc2)CC1 | -6% | -3% | 14% | 30% | -6% | 0%
CS(=O)(=O)c1ccc(C(=O)OCC(=O)N2CCN(CCC3CCCCC3)CC2)cc1[N+](=O)[O-] | 25µM* | nt | nt | nt | nt | nt
Cc1csc(C(C)N(C)C(=O)c2cc(NC(=O)C3CCC3)c3c(c2)nc(-c2ccncc2)n3C)n1 (configuration not stated) | 15% | nt | nt | nt | nt | nt
Cc1ccc(CNc2ncnc3c2nc2n3CCCC2)cc1 | -4% | -10%[46.1 µM] | 6% | nt | nt | nt
O=C(CN1C(=O)NC2(CCCCC2)C1=O)N1CCN(S(=O)(=O)c2ccc(Cl)s2)CC1 | -22% | nt | -2% | -1% | -5% | nt
CC1CC(C)C(=NNC(N)=O)C(C(O)CC2CCC(=O)NC2=O)C1 (configuration not stated) | -11% | ? | nt | -4% | 10µM* | ?
COCCn1c(C)cc(C(=O)CSc2ccc3ccccc3n2)c1C | -6% | -10% | -6% | -1% | 10µM* | 2%
O=[N+]([O-])C1C(c2ccccc2)C12c1ccccc1-c1ccccc12 (configuration not stated) | 14µM* | nt | nt | -22% | nt | nt
c1ccc(-c2nnc(-c3ccccn3)nc2NC2CCCCC2)cc1 | 2% | 5µM* | 0% | ? | 1.6µM* | 3.5µM*
CCCc1cc(-n2ccnc2C)n2c(nc3ccccc32)c1C#N | 12% | 3% | nt | 3% | 0% | 1%[46.1 µM]
Cc1csc(Cn2c(CN(C)C)nc3ccccc3c2=O)n1 | -2% | 4% | 1% | 1% | 7% | 8%
N=c1sccn1CC(=O)Nc1cccc(S(=O)(=O)N2CCCCCC2)c1 | -17% | -11% | -9% | -1% | 10µM* | ?
CC(C)(C)NC(=O)COC(=O)c1ccccc1Oc1ccccc1 | -8% | -1%[46.1 µM] | 16% | 4% | -20% | 19%[46.1 µM]
CCOC(=O)c1sc2nccc(N(C)C)c2c1N=CNOCc1ccccc1 | -14% | ? | 5% | 8% | 7.9µM* | -16%

Source: PubChem BioAssay
